The text below walks through data of PubChem BioAssay (NCATS).

Unmarked numbers belong to inactive results. No rule for the calls is given here.
Potency is read from the fitted curve at half-maximal effect.

The subject of the test is HIV-1 nucleocapsid protein NCp7 (binding to TG oligonucleotide). Nature of the test: HIV Nucleocapsid (AID 346).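 Also: potency is for inhibitors that block NC binding and lower polarization.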 The following applies: HIV-1 NC / fluorescein-TGTGTGTG probe, fluorescence polarization. The method, boiled down:
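Fluorescence polarization readout: labelled TG4xF oligo (10 nM) with 100 nM nucleocapsid protein, high-salt (250mM NaCl) Hepes pH 7.5 buffer containing zinc and fresh reducing agents. Compounds added by pin tool; incubation 1 hr, room temperature.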
In general terms: Polarisation of emitted light reports the rotation of a fluorescent probe.
Regarding `COCCn1c(=O)c(C)nc2cnc(OCc3ccccc3)nc21`, the Potency was more than 20 µM.

Consider `O=C(c1ccco1)N1CCC2(CCCN(c3ccncc3)C2)CC1`, for which the Potency is more than 20 µM.

For `COc1ccc(Oc2ncc3nc(-c4ccccc4)c(=O)n(CCC#N)c3n2)cc1`, the Potency is more than 20 µM.

For the molecule `COc1cccc(-c2nc(NCc3cccs3)c3ccccc3n2)c1`, the Potency is more than 20 µM.

On to `Fc1ccc(Nc2ccnc(-c3ccccc3C(F)(F)F)n2)cc1`, for which the Potency was more than 20 µM.

`COCCn1c(=O)c(-c2ccc(OC)cc2)nc2cnc(N3CCNCC3)nc21`: the Potency was more than 20 µM.

On to `c1ccc(CNc2ncnc3ccc(-c4ccc5c(c4)OCO5)cc23)cc1`, for which the Potency is more than 20 µM.

With `CN(Cc1ccco1)c1nc(-c2ccccc2Cl)nc2ccccc12`, the Potency was more than 20 µM.

Take `COc1ccc(C(=O)N2CCC3(CC2)CCN(c2ccncc2)CC3)cc1`: the Potency is more than 20 µM.

For the molecule `COCCn1c(=O)c(-c2cccc(C#N)c2)nc2cnc(Oc3cccc(Cl)c3)nc21`, the Potency was more than 20 µM.

For `c1nc(NC2CCNCC2)c2cc(-c3ccoc3)ccc2n1`, the Potency is more than 20 µM.

On to `c1cncc(-c2nc(NCc3cccs3)c3ccccc3n2)c1`, for which the Potency was more than 20 µM.

For the molecule `CN(Cc1ccco1)c1nc(-c2cccnc2)nc2ccccc12`, the Potency was more than 20 µM.

For the molecule `N#Cc1ccc(CN2CCC3(CC2)CCN(C(=O)c2ccco2)CC3)cc1`, the Potency is more than 20 µM.

Consider `O=C(c1cccc(F)c1)N1CCC[C@@]2(CCN(c3ccccc3)C2)C1`, for which the Potency was more than 20 µM.

As for `CN(C)C(=O)c1ccc(-c2nc(-n3ccnc3)c3ccccc3n2)cc1`, the Potency was more than 20 µM.
